# Only some compounds are listed: those with a hit (about 15% of all), similar ones and a draw of the others.
# ELG1 repair inh: blocks ELG1-dependent DNA repair in HEK293T cells. HEK293T ELG1-luciferase reporter, luminescence, 16 h; DNA damage induced by 5-fluorouridine. Potency, µM (doses to about 46.1 µM), hits mostly inhibitors. actives 2.3% (n = 330,000). AID 504467; further: nearly all actives have a fitted effect of over 55% in size
#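 HEK293T cells expressing luciferase-tagged ELG1 (2,000/well) received 5-Fluorouridine plus compound or DMSO for 16 hr at 37 °C. Luciferase was read by ONE-Glo luminescence after 30 min at room temperature.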
# VP16 counter: Gal4-VP16 reporter inhibition counter-screen. Drosophila S2 Gal4-VP16 UAS-luciferase, luminescence, 20 h. Potency, µM (doses to about 53.6 µM), actives largely listed as inhibitors. actives 3.5% (n = 310,000);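 further: Gal4-VP16 expression switched on by copper sulfate through the metallothionein promoter; nearly all actives have a fitted effect of over 50% in size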
# DT40 TDP1 CPT: DT40-hTDP1 cell growth loss with CPT; Potency, µM (titrated, usually from 46.2 µM), hits mostly inhibitors; AID 686979; chicken DT40 Tdp1-/-;hTDP1 cells + 20 nM CPT, ATP luminescence, 48 h; actives 12% (n = 420,000); further: nearly all actives have a fitted effect of over 55% in size
#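 Cell growth measured by CellTiter-Glo luminescence after a minimum 48 h, 37 C compound exposure with 20 nM CPT in Tdp1-knockout DT40 cells stably expressing hTDP1, seeded 400/well; qHTS titration format.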
# 12-LOX inh: ALOX12 (human) lipoxygenase inhibition; P18054; purified 12hLO, xylenol orange hydroperoxide absorbance; Potency, µM (top dose mostly 108 µM), usual class: inhibitors; actives 1.1% (n = 580,000); AID 1671190
#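 Purified human 12hLO at 150 nM in 25 mM Hepes, 0.01% Triton X-100, pH 7.0, preincubated 15 min at room temperature with compound. Reaction started with 40 uM arachidonic acid, 30 min at room temperature. Hydroperoxide measured by Fe-xylenol orange, 573/405 nm absorbance ratio.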
# RORg inh: inhibitors of mouse ROR gamma transcriptional activity. P51450. Drosophila S2 Gal4-RORgamma UAS-luciferase reporter, 20 h. Potency, µM (series often up to 53.6 µM), most hits filed as inhibitors. actives 5.4% (n = 310,000). AID 2551; further: nearly all actives have a fitted effect of over 60% in size
# Target sequence (P51450 whole entry, looked up, the tested form may be a part): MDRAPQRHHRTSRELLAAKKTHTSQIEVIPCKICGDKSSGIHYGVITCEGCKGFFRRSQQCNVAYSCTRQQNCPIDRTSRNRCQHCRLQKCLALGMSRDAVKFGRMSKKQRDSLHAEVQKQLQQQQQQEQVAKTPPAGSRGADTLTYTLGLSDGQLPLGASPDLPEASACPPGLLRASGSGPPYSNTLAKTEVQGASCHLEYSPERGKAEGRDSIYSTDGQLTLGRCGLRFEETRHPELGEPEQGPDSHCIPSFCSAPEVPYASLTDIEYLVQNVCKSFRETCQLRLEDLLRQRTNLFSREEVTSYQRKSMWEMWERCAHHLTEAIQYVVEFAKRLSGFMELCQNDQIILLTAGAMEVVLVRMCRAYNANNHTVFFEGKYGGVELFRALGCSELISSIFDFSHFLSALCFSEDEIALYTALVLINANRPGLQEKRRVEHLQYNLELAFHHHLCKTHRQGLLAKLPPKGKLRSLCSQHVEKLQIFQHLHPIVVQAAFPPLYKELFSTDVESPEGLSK
#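 Luminescence from a UAS-regulated Photinus luciferase reporter in stably transfected Drosophila Schneider cells is measured; decreased signal marks ROR gamma inhibition. Fusion expression is induced by 700 uM copper sulfate for 20 hr.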
# TDP1 cell noCPT: qHTS for Inhibitors of human tyrosyl-DNA phosphodiesterase 1 (TDP1): qHTS in cells in absence of CPT | actives 15% (n = 420,000) | DT40 Tdp1-/- hTDP1 cells, no CPT, ATP luminescence, 48 h | AID 686978, 2013 | Potency, µM (titrated, usually from 46.2 µM), actives largely listed as inhibitors; further: nearly all actives have a fitted effect of over 55% in size
#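 Stably hTDP1-transfected Tdp1-null chicken DT40 cells were treated with library compounds minus camptothecin and grown for at least 48 hr at 37 °C, after which cellular ATP was quantified by luminescence.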
# Numbers stand for hits; i = inactive; ? = inconclusive; nt = no result shown; [ ] = another dose, or the depositor's remark. The call rests on the fitted dose curve; in most records, active means well fitted curve in the direction sought with a large enough effect; inconclusive means small, poorly fitted or top-dose-only effect, or another doubt; inactive means no such curve, though single readings can be large; an effect the other way counts as inactive or inconclusive.
SMILES,ELG1 repair inh,VP16 counter,DT40 TDP1 CPT,12-LOX inh,RORg inh,TDP1 cell noCPT
CC(CCc1ccccc1)NC(=O)c1ccc2c(Cl)c3c(nc2c1)CCC3 (configuration not stated),nt,nt,nt,i,nt,nt
Cc1cc(Cl)ccc1N(CC(=O)NCCN1CCOCC1)S(=O)(=O)c1ccccc1,nt,nt,nt,i,nt,nt
CN1C(=O)CC(Nc2cccc3cccc(N)c23)C1=O (configuration not stated),?,i,i,nt,i,i
O=C(NCc1ccccc1Cl)c1ccc(CS(=O)(=O)c2ccccc2)o1,i,i,i,i,i,i
CCOC(=O)c1[nH]c2cc3c(cc2c1NC(=O)CN1CCC2(CC1)OCCO2)OCO3,?,i,?,i,i,?
COC(=O)c1cc(-c2ccc(OC)cc2)nc2ccc(C)cc12,nt,nt,nt,i,nt,nt
c1ccn2cc(CSc3ccc4c(c3)OCCCO4)nc2c1,nt,nt,nt,i,nt,nt
COc1ccc(C2CC(c3ccccc3)Nc3nc(NC(=O)c4ccco4)nn32)cc1 (configuration not stated),i,7.1µM,i,i,6.3µM,i
CCOC(=O)CN(C(=O)CSc1nnc(CNc2ccc(C)cc2C)n1CC)c1ccccc1,i,i,?,i,i,?
CCN1CCN(C(=O)Cn2ncc3c4ccccc4n(Cc4c(C)cc(C)cc4C)c3c2=O)CC1,nt,nt,?,i,nt,16.4µM
C/C(=N\OCC(=O)NC12CC3CC(CC(C3)C1)C2)c1cc2ccccc2o1,i,?,21µM,i,?,?
Cc1ccc(-c2nn(-c3ccccc3)cc2/C=C2\SC(=S)N(CC(=O)O)C2=O)cc1,i,i,?,?,i,?
COc1ccc(C2=NNC(=Nc3cc(S(=O)(=O)N(C)C)ccc3C)SC2)c(OC)c1,15µM,i,?,i,i,16µM
CCC(C)(C)C1CCC2(CC1)NC(=O)N(CC(=O)N1CCN(c3ccccc3OC)CC1)C2=O (configuration not stated),nt,nt,21µM,i,nt,21µM
COc1ccc(O)c(/C=N/NC(=S)Nc2cccnc2)c1,?,i,?,i,6.3µM,18µM
Cc1c(C(=O)N(C)Cc2ccccc2)sc2nc(-c3ccc(F)cc3)cn12,nt,nt,?,i,nt,?
Cc1c(C(=O)Nc2cccc(Cl)c2)c2ccccn2c1CCc1ccncc1,?,i,?,i,i,23µM
N#CCC(=O)Nc1ncc(Cc2ccccc2Cl)s1,i,?,i,i,13µM,i
CC(C)(C)c1ccc(-n2ncc3c2CCCC3NC(=O)c2c[nH]c(=O)[nH]c2=O)cc1 (configuration not stated),nt,nt,nt,i,nt,nt
O=C(NCCc1ccccc1)[C@H]1CN(Cc2ccccc2)C[C@H]1C(=O)O,nt,nt,nt,i,nt,nt
Cc1ccc(CN2CCCCCNC(=O)[C@@H]3CCC[C@@H]32)o1,nt,nt,nt,i,nt,nt
CCc1ccc(NC(=O)CC2C(=O)N(c3ccc(Cl)cc3)C(=O)N2Cc2ccco2)cc1 (configuration not stated),nt,nt,21µM,i,nt,?
COc1cc(OC)cc(OC(C)C(=O)Nc2ccc(F)cc2)c1 (configuration not stated),nt,nt,nt,i,nt,nt
CCOC(=O)C1CCN(C(=O)c2cc3c(s2)-c2ccccc2OC3)CC1,?,?,15µM,i,i,?
Cc1cnc(C(=O)N2CCC3(CC2)CC(N(Cc2ccccc2)C2CC2)CCO3)cn1 (configuration not stated),nt,nt,nt,i,nt,nt
SMILES,ELG1 repair inh,VP16 counter,DT40 TDP1 CPT,12-LOX inh,RORg inh,TDP1 cell noCPT
COCCn1c2nc(=O)n(-c3ccccc3)c(=O)c-2nc2ccccc21,nt,nt,?,i,nt,12µM
CCOC(=O)C1CCCN(C(=O)Cn2ncc3c4ccccc4n(Cc4ccc(F)cc4)c3c2=O)C1 (configuration not stated),nt,nt,23.1µM,i,nt,14.6µM
CC(/C=N/n1c(-c2ccco2)n[nH]c1=S)=C\c1ccccc1,i,i,?,?,?,?
Cc1nc2ccc(C(=O)Nc3cccc([N+](=O)[O-])c3)cc2s1,i,i,?,i,i,18.4µM
O=C(CN1CCN(C(=O)CCc2ncc(-c3ccccc3Cl)o2)CC1)Nc1cccc(F)c1,nt,nt,nt,i,nt,nt
Cc1cccc2c1-c1sc(C(=O)Nc3cccc([N+](=O)[O-])c3C)cc1CO2,?,?,?,i,i,23.1µM
CCOC(=O)[C@]12CCC=C1N(Cc1ccc(Cl)cc1Cl)C(=O)[C@H](CC(=O)NCCc1ccccc1OC)C2,nt,nt,?,i,nt,?
CC(C)C[C@H]1CN([C@@H](Cc2ccc(O)cc2)CN2CCC[C@@H]2CN2C(=O)C(=O)NC[C@@H]2Cc2ccccc2)C(=O)C(=O)N1CC1CCCCCC1,nt,nt,?,i,nt,?
CCOC(=O)c1scc(-c2ccc(C)cc2)c1S(=O)(=O)Nc1cc(OC)ccc1OC,nt,nt,9.2µM,?,nt,3.7µM
Cc1onc(-c2ccccc2)c1C(=O)N/N=C/c1ccc([N+](=O)[O-])s1,?,11µM,16µM,?,11µM,13µM
O=C(NCCCN1CCC(Cc2ccccc2)CC1)c1ccc(CS(=O)c2ccccc2Cl)o1 (configuration not stated),nt,nt,23µM,?,nt,21µM
NCC(=O)Nc1ccc(Cl)cc1C(=O)c1ccc[nH]1,?,i,0.16µM,i,i,0.12µM
CCOC(=O)c1[nH]c(C)c(C(=O)N2CCN(c3ccc(OC)cc3)CC2)c1C,i,i,i,i,i,?
O=[N+]([O-])c1ccc(N2CCN(c3ccccc3F)CC2)nc1,i,i,i,i,i,i
COc1cccc(NC(=S)N(CCN2CCCCC2)Cc2ccco2)c1,i,i,?,i,?,i
Cc1ccc2c(c1)C(c1ccccc1)N(C(=O)c1ccccc1[N+](=O)[O-])CC(=O)N2 (configuration not stated),21µM,i,12µM,i,i,9.2µM
CCOc1cccc(CNCCO)c1OCc1ccc(Cl)cc1Cl,i,i,16µM,i,i,16µM
O=C(c1cccc(OC2CCN(Cc3cc(F)cc(F)c3)CC2)c1)N1CCCC1,i,i,?,i,i,?
COc1ccc(CNc2nc(-c3ccco3)nn2S(=O)(=O)c2ccc(C)cc2)cc1OC,nt,nt,nt,i,nt,nt
Cn1cc(CN2CCOc3ccc(C(O)C4CCCCC4)cc3C2)cn1 (configuration not stated),nt,nt,?,i,nt,12µM
